HT1080 IDH1KD tx = qHTS for induction of synthetic lethality in tumor cells producing 2HG: qHTS for the HT-1080-IDH1KD cell line. HT-1080 IDH1 knockdown viability, ATP luminescence, 48 h. Potency, µM (titrated, usually from 46.1 µM), most hits filed as cytotoxic. AID 686971, 2013. 360,000 compounds, 2% hits
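HT-1080-IDH1KD cells (IDH1 knocked down), 750/well in RPMI with 5% FBS, treated with compound 48 h at 37 degrees C. Viability by CellTiter-Glo luminescence, normalised to DMSO and no-cell wells; concentration-response curves classed.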
TDP1 cell noCPT = qHTS for Inhibitors of human tyrosyl-DNA phosphodiesterase 1 (TDP1): qHTS in cells in absence of CPT; DT40 Tdp1-/- hTDP1 cells, no CPT, ATP luminescence, 48 h; Potency, µM (titrated, usually from 46.2 µM), hits mostly inhibitors; 420,000 compounds, 15% hits; note: nearly all actives have a fitted effect of over 55% in size
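Seeded 400 DT40-hTDP1 cells/well (vehicle DMSO, no 20 nM CPT); pinned compounds; ≥48 hr at 37 °C; CellTiter-Glo luminescence as viability measure.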
HT1080NT lethal = qHTS for induction of synthetic lethality in tumor cells producing 2HG: qHTS for the HT-1080-NT fibrosarcoma cell line | 360,000 compounds, 1.6% hits | Potency, µM (top dose mostly 46.1 µM), actives largely listed as cytotoxic | AID 686970, 2013 | HT-1080-NT fibrosarcoma viability, CellTiter-Glo ATP luminescence, 48 h;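 note: NT is the 2HG producing partner of a matched IDH1 knockdown line; nearly all actives have a fitted effect of over 55% in size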
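Luminescent CellTiter-Glo readout after 48 hours of compound exposure at 37 degrees C defined viability of HT-1080-NT cells. Activity was normalized to DMSO wells and cell-free media wells; concentration-response curves were fitted and assigned curve classes.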
KB-3-1 tox = qHTS assay for MDR1-selective chemotherapeutics: Primary screen using the parental adenocarcinoma cell KB-3-1. KB-3-1 viability, CellTiter-Glo ATP luminescence, 72 h. Potency, µM (doses to about 46.1 µM), actives largely listed as cytotoxic. 400,000 compounds, 1.4% hits; note: nearly all actives have a fitted effect of over 60% in size
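Parental KB-3-1 adenocarcinoma cells in phenol-red-free DMEM with 10% FBS were pin-treated with compounds at several concentrations, incubated 72 h at 37 °C, and viability read by CellTiter-Glo luminescence; concentration-effect curves were fitted after normalization.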
TDP1 cell CPT = qHTS for Inhibitors of human tyrosyl-DNA phosphodiesterase 1 (TDP1): qHTS in cells in presence of CPT | Potency, µM (top dose mostly 46.2 µM), most hits filed as inhibitors | chicken DT40 Tdp1-/-;hTDP1 cells + 20 nM CPT, ATP luminescence, 48 h | 420,000 compounds, 12% hits | AID 686979, 2013; note: nearly all actives have a fitted effect of over 55% in size
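Chicken DT40 Tdp1-/- cells complemented with human TDP1, 400 cells/well, exposed to compounds plus 20 nM camptothecin for at least 48 h at 37 C; viability read as ATP content by CellTiter-Glo luminescence.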
KB-V1 MDR tox = qHTS assay for MDR1-selective chemotherapeutics: Primary screen using the drug-selected MDR subline cells KB-V1. 400,000 compounds, 3.4% hits. KB-V1 MDR cells viability, CellTiter-Glo, 72 h. Potency, µM (doses to about 46.1 µM), actives largely listed as cytotoxic; note: nearly all actives have a fitted effect of over 60% in size
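Readout: CellTiter-Glo luminescence, 10 min after addition. Cells: KB-V1 MDR subline, 72 h at 37 degrees C with compound. Analysis: corrected, normalized data fitted to concentration-effect curves.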
A number is an active result; [ ] = remark or other dose. Hits are enriched below; roughly 19% of the tested compounds scored in any of these assays. Calls come from the whole dose curve; as a rule, active = well fitted curve in the direction sought with a large enough effect; inconclusive = small, poorly fitted or top-dose-only effect, or another doubt; inactive = no such curve, though single readings can be large; an effect the other way counts as inactive or inconclusive.

What do the screens show for `C/C(=N\NC(=O)c1cc(-c2cccc(OC(C)C)c2)nc2ccccc12)c1cccnc1`?
HT1080 IDH1KD tx: inconclusive; TDP1 cell noCPT: inconclusive; HT1080NT lethal: inactive; KB-3-1 tox: inactive; TDP1 cell CPT: 10.3µM; KB-V1 MDR tox: inactive

How did Cc1onc(-c2ccccc2)c1C(=O)NCCN1Cc2ccccc2OC(c2ccsc2)C1 (configuration not stated) do in these assays?
TDP1 cell noCPT: 14.6µM; TDP1 cell CPT: inactive[9.04 µM]

How did CCOc1ccccc1C1C2CCCCC2(O)CCN1C(=O)c1cccs1 (configuration not stated) do in these assays?
HT1080 IDH1KD tx: inactive; TDP1 cell noCPT: inactive; HT1080NT lethal: inactive; KB-3-1 tox: inactive; TDP1 cell CPT: inactive; KB-V1 MDR tox: 23.1µM

How did CN(C(=O)COC(=O)c1ccc2ccccc2n1)C1CCS(=O)(=O)C1 (configuration not stated) do in these assays?
HT1080 IDH1KD tx: inactive; TDP1 cell noCPT: inactive; HT1080NT lethal: inactive; KB-3-1 tox: inactive; TDP1 cell CPT: inactive; KB-V1 MDR tox: inactive

How did CCCS(=O)(=O)Nc1cccc(-c2cn3ccc(C)cc3n2)c1 do in these assays?
TDP1 cell noCPT: 16.4µM; KB-3-1 tox: inactive; TDP1 cell CPT: 23.1µM; KB-V1 MDR tox: inactive

How did COc1ccc(N2CC(C(=O)N/N=C/c3ccc(C)cc3)CC2=O)cc1 (configuration not stated) do in these assays?
HT1080 IDH1KD tx: 2.31µM; TDP1 cell noCPT: 1.64µM; HT1080NT lethal: 3.26µM; KB-3-1 tox: 1.84µM; TDP1 cell CPT: 1.3µM; KB-V1 MDR tox: 1.46µM

What do the screens show for `c1ccc(CCNc2nc(-c3ccccn3)cs2)cc1`?
HT1080 IDH1KD tx: inactive; TDP1 cell noCPT: 7.3µM; HT1080NT lethal: inactive; KB-3-1 tox: inactive; TDP1 cell CPT: inconclusive; KB-V1 MDR tox: inactive

What do the screens show for `CC(=O)NC(=S)Nc1ccccc1N1CCCCC1`?
HT1080 IDH1KD tx: inactive; TDP1 cell noCPT: inactive; HT1080NT lethal: inactive; KB-3-1 tox: inactive; TDP1 cell CPT: inactive; KB-V1 MDR tox: inactive

How did COc1ccc(-c2oc(=O)c3cc(OC)c(OC)cc3c2/C=C/c2ccc(F)cc2)cc1 do in these assays?
HT1080 IDH1KD tx: inactive; TDP1 cell noCPT: inconclusive; HT1080NT lethal: inactive; KB-3-1 tox: inactive; TDP1 cell CPT: inactive; KB-V1 MDR tox: inactive

Results for CC1OC(CC(=O)O)CC2=C1C(=O)c1c(O)cccc1C2=O (configuration not stated) ?
HT1080 IDH1KD tx: 0.26µM; TDP1 cell noCPT: 0.065µM; HT1080NT lethal: 1.3µM; KB-3-1 tox: 3.7µM; TDP1 cell CPT: 0.1µM; KB-V1 MDR tox: 2.9µM

What do the screens show for `CCc1nc2cc(C(=O)N(C)CC3COCCO3)cc(NC(=O)c3ccccc3OC)c2n1C` (configuration not stated)?
TDP1 cell noCPT: inactive; TDP1 cell CPT: inactive

How did COC(=O)c1ccc2c(c1)C(C)(C)C(/C=C/c1ccc(OC)c(OC)c1OC)=[N+]2C do in these assays?
HT1080 IDH1KD tx: 12µM; TDP1 cell noCPT: 0.65µM; HT1080NT lethal: 12µM; KB-3-1 tox: 5.2µM; TDP1 cell CPT: 0.82µM; KB-V1 MDR tox: inactive

Results for CC(C)CCOC(=O)C1[C@H]2C(=O)N(Cc3cccs3)C[C@]23C=C[C@H]1O3 (some centres not stated) ?
HT1080 IDH1KD tx: inactive; TDP1 cell noCPT: inactive; HT1080NT lethal: inactive; KB-3-1 tox: inactive; TDP1 cell CPT: inactive; KB-V1 MDR tox: inactive

How did COc1cccc(CNC(=O)c2ccc(-c3nc(CSc4ccccc4)c(C)o3)cc2)c1 do in these assays?
TDP1 cell noCPT: inconclusive; KB-3-1 tox: inactive; TDP1 cell CPT: inactive; KB-V1 MDR tox: inactive

How did COc1ccc(C(=O)N(Cc2ccc(N(C)C)cc2)CC2CCCO2)cc1 (configuration not stated) do in these assays?
TDP1 cell noCPT: inactive; TDP1 cell CPT: inconclusive

Results for Nc1ccc2c(c1)C(=O)N(c1cccc3ccccc13)C2=O ?
HT1080 IDH1KD tx: inactive; TDP1 cell noCPT: inactive; HT1080NT lethal: inactive; KB-3-1 tox: inactive; TDP1 cell CPT: inactive; KB-V1 MDR tox: inactive

What do the screens show for `O=c1[nH]c(-c2ccncc2)nc2ccccc12`?
HT1080 IDH1KD tx: inactive; TDP1 cell noCPT: inconclusive; HT1080NT lethal: inactive; KB-3-1 tox: inactive; TDP1 cell CPT: 21µM; KB-V1 MDR tox: inactive
